The target of the test is T1, TALE RAGT2-Renila luciferase fusion (pCLS24992) (artificial, UniProt P14727 SEQ:21-699).
T1 chain: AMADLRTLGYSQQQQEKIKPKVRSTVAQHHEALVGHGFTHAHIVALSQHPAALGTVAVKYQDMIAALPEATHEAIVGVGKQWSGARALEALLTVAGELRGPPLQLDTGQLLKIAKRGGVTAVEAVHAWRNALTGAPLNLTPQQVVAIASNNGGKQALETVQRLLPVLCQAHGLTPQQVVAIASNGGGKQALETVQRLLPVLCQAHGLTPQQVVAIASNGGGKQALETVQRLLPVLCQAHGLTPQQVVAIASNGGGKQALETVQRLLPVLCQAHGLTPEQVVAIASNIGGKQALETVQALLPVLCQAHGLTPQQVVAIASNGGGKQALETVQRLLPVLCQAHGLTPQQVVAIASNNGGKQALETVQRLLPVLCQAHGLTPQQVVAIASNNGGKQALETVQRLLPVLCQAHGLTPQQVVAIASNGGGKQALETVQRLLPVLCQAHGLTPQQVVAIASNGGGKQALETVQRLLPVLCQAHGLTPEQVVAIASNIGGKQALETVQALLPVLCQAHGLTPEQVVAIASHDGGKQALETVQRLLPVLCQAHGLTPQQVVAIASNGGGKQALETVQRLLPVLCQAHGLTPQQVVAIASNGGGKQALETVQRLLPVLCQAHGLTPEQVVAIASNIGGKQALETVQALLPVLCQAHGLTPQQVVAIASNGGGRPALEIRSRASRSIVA
Put plainly: mutation at T0 reduces luminescence by more than 60%; capture plus TALE binding. The conditions noted are these: tags: N-terminal His tag, C-terminal Renilla luciferase fusion; deltaN152 N-terminal domain, C11 C-terminal truncation; expressed in E. coli; label: biotin on bait; mismatched duplex. On the procedure: Different ssDNA targets (SEQ ID NO 6-20) harboring unique or multiple mutations with respect to the ssDNA wild type pray (SEQ ID NO 5, 10 pmol) were synthesized and used to assess the specificity of TALE RAGT2-Renila detector system. We first studied the effect of increasing amount of mutation within the ssDNA target on the luminescence of TALE RAGT2-Renila according to the detection protocol described earlier. Briefly, 10 pmol of ssDNA wild type or mutated were incubated with the ssDNA biotinylated pray already immobilized on the streptavidine coated plate. The mixture was heated and allow to cool down to RT. After washing the well with high and low salt containing TBST buffers, an excess of TALE RAGT2-Renila was added to the well (^{˜}300 pmol total), the unbound was then removed by two low salt buffer washing steps and the reaction mixture was added to determine luminescence. The luminescence obtained for each of the ssDNA prays used is illustrated in FIG. 20.

B1: pray SEQ 6 :bait (dsDNA)
DNA 1: CATGGTTTATGGTTACTTATGG
DNA 2: GTACAAAAAAGCAGTCGACTAGGGATAACAGGGTAATTATATAAACCTAACCCTCTTAGCATGAAGGTACCATAAGTAACCATAAACAATG
For B1, the binding signal was < 40 % of WT.

Values taken from patent publication US20160355875, “METHODS AND KITS FOR DETECTING NUCLEIC ACID SEQUENCES OF INTEREST USING DNA-BINDING PROTEIN DOMAIN” (CELLECTIS, published 2016).
